Screening results from PubChem BioAssay.
GLA inh pH 4.5: inhibitors of human alpha-galactosidase A at pH 4.5; P06280; purified enzyme, 4-MU-alpha-Gal fluorescence, pH 4.5; activity change, negative = inhibition, % at 105 µM; 230,000 tested, under 10 active; AID 1467;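 also: 0% = full activity with enzyme and -100% = basal without enzyme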
aGal spleen mod: inhibitors or activators of human alpha-galactosidase in spleen homogenate; hit rate 0.008% among 240,000; AID 2107; human spleen homogenate, 4MU-alpha-Gal fluorescence, 40 min; Potency, µM (doses to about 80 µM), for inactives: top-dose activity change, negative = inhibition, most hits filed as inhibitors;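 also: potency is read from the fitted curve at half-maximal effect; 0% = enzyme with vehicle and -100% = no enzyme basal signal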
Target sequence (P06280 32-429 limits assumed): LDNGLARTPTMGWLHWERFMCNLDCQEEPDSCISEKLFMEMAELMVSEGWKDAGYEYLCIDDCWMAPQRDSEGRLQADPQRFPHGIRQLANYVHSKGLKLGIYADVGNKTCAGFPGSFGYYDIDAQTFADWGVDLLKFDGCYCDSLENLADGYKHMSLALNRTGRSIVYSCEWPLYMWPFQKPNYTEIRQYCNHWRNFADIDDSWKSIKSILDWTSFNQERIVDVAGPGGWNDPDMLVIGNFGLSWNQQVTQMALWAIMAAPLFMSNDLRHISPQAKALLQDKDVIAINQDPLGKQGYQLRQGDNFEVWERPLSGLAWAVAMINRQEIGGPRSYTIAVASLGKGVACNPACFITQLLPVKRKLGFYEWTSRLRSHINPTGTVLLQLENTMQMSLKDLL
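Inhibition or activation of alpha-galactosidase in human spleen homogenate is scored by 4-MU fluorescence after 40 min at 37C, pH 5.0, with 1 mM substrate. AC50s come from concentration-response fitted to the Hill equation.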
GAA glycogen mod: alters human alpha-glucosidase cleavage of glycogen. P10253. recombinant GAA, glycogen substrate, Amplex Red glucose oxidase fluorescence. Potency, µM (titrated, usually from 76.4 µM), inactives show at the highest dose activity change, negative = inhibition, most hits filed as inhibitors. hit rate 0.38% among 300,000;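 also: potency is read from the fitted curve at half-maximal effect; 0% = full enzyme reaction and -100% = no-enzyme basal signal; the screen sought inhibitors and activators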
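Recombinant human enzyme (4 nM); glycogen substrate; 37 C, 40 min, pH 5.0. Readout: coupled glucose oxidase/Amplex Red fluorescence.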
N370S GC mod: inhibits or activates N370S mutant glucocerebrosidase; N370S GC spleen homogenate, 4MU-glucoside fluorescence; Potency, µM (series often up to 59.4 µM), without a hit: top-dose activity change, negative = inhibition, usual class: inhibitors; hit rate 0.092% among 330,000;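 also: potency is read from the fitted curve at half-maximal effect; 0% = full enzyme activity and -100% = no enzyme basal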
GAA inh: inhibitors of human lysosomal alpha-glucosidase; P10253; hit rate 0.005% among 200,000; AID 1466; purified human GAA, 4-MU-alpha-glucoside fluorescence; Potency, µM (doses to about 76.9 µM), without a hit: at the top dose activity change, negative = inhibition, usual class: inhibitors;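 also: potency is read from the fitted curve at half-maximal effect; plate controls were uninhibited enzyme wells for no effect and no-enzyme background for full effect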
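Fluorescence at Ex 365/Em 440 nm from 4-methylumbelliferone reported enzyme activity after 20 min at room temperature. Reactions used 4 nM enzyme and 400 uM substrate at pH 5.0; curves fitted with the Hill equation.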
GAA spleen mod: inhibits or activates alpha-glucosidase in human spleen homogenate. P10253. human spleen homogenate, 4-MU-alpha-glucoside fluorescence. Potency, µM (doses to about 79.9 µM), for the others: at the top dose activity change, negative = inhibition, usual class: inhibitors. hit rate 0.006% among 240,000;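 also: potency is read from the fitted curve at half-maximal effect; 0% = enzyme with vehicle and -100% = no enzyme basal signal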
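Human spleen homogenate (1 ug) incubated with compounds and 1 mM 4-methylumbelliferyl-alpha-D-glucopyranoside in pH 5.0 citrate/phosphate buffer, 37 C, 40 min. Stopped at pH 10; 4-MU fluorescence (Ex 365/Em 440 nm); AC50 by Hill fit.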
Active calls of the source: *; ? = inconclusive; . = not tested or not shown; [ ] = remark or other dose. Rows were chosen to be rich in hits. Some 0.43% of all compounds tested hit in one or more screens of this group. Calls follow the shape of the dose curve; as a rule, active = well fitted curve in the direction sought with a large enough effect; inconclusive = small, poorly fitted or top-dose-only effect, or another doubt; inactive = no such curve, though single readings can be large; an effect the other way counts as inactive or inconclusive.

SMILES	GLA inh pH 4.5	aGal spleen mod	GAA glycogen mod	N370S GC mod	GAA inh	GAA spleen mod
Cc1cccc(C)c1NC(=O)CSCC(=O)c1ccc(O)c(O)c1	-2	-4%	11µM*	2%	-20%	-10%
Cc1cc(NC(=O)Nc2nnc(N3CCCCC3)s2)ccc1Br	.	.	13%[76.3 µM]	.	.	.
O=C(Nc1ccc(N2CCCC2)cc1)C(c1ccccc1)c1ccccc1	0	-6%	3%	-10%	-5%	-5%
COCCNc1c(-c2ccc(OC)cc2)nc2ccc(Cl)cn12	9	4%	5µM*	-24%	7%	8%
Brc1csc(/C=N/Nc2nc3ccccc3s2)c1	-8	1%	?	9%	-2%	-2%
CC(C)=CCC/C(C)=C/CO/N=C1/C[C@@H](O)[C@@H](O)[C@@H]2[C@@H]3C(=O)N([C@@H](C)c4ccccc4)C(=O)[C@H]3CC[C@@H]12	.	3%[17.5 µM]	.	1%[12.8 µM]	.	1%[17.4 µM]
COc1ccc(O[C@H]2C=C[C@@H](c3ccccc3)O[C@H]2COC(=O)CC/C(C)=N\O[C@@H](C)c2cc(-c3c(C)cc(C)cc3C)no2)cc1	.	7%[17.5 µM]	.	1%[12.8 µM]	.	4%[17.4 µM]
Cc1ccc2c(c1)c1c(n2CC(O)CNC(CO)(CO)CO)CCCC1 (stereo not given)	-9	-5%	25%	11µM*	-7%	-1%
CCS(=O)(=O)N1CCN(C(=O)c2cccc3ccccc23)CC1	.	.	13%[76.3 µM]	-9%	.	.
Nc1ccccc1Nc1cccc(C(F)(F)F)c1	1	-2%	11µM*	-1%	-5%	.
O=C(NCCCCc1ccccc1)C12CN(Cc3ccccc3)CC1C(c1ccc([N+](=O)[O-])cc1)=NO2 (stereo not given)	-19	-8%	-1%	10µM*	?	-4%
N#Cc1cc2nc(O)c(O)nc2cc1[N+](=O)[O-]	-1	7%	.	.	.	-5%
C=CCc1cc(/C=C/c2nc(O)c([N+](=O)[O-])c(=O)[nH]2)cc(OC)c1O	-11	-2%	11µM*	-13%	?	-26%
CCOc1ccc(NS(=O)(=O)c2ccc3[nH]cc(C(=O)N4CCCC4)c(=O)c3c2)cc1	.	.	-20%[76.3 µM]	.	.	.
COc1cccc(NC(=O)Nc2cccc(C(=O)O)c2)c1	2	-7%	17%	-16%	3%	-3%
O=C(CCN1C(=O)/C(=C/c2ccc(F)cc2)SC1=S)N[C@@H](CO)Cc1ccccc1	.	.	0%[76.3 µM]	-1%	.	.
Cc1ccsc1C=Nc1c(C)n(C)n(-c2ccccc2)c1=O	-10	12%	3.1µM*	4%	6%	2%
O=C1CC(Nc2ccc(N3CCOCC3)cc2)C(=O)N1c1cccc(C(F)(F)F)c1 (stereo not given)	2	4%	25µM*	-5%	-2%	-1%
O=[N+]([O-])/C(C=Nc1ccccc1O)=C\Nc1ccccc1O	-5	-8%	3.5µM*	-13%	.	-1%
c1ncc(CCCC2CCNCC2)[nH]1	.	1%	.	0%	.	6%
CC(C)c1ccc(/C=N/Nc2cc(N3CCOCC3)nc(N3CCOCC3)n2)cc1	-10	4%	-5%	-12%	-8%	2%
CCCc1cc2c(=O)c(-c3cscn3)c(C(=O)OCC)oc2cc1O	2	11%	-15%	-15%	2%	6%
CC(C)CC1Nc2ccc(C(=O)NCCCN3CCCCC3C)cc2NC1=O (stereo not given)	.	.	13µM*	-6%	.	.
Nc1ccccc1Nc1cc(-c2ccccc2)nn1-c1ccccc1	-9	8%	?	-3%	-11%	-5%
Cc1cc(Nc2ccccc2)n(-c2ccc(Br)cc2)n1	-1	-5%	?	-15%	-4%	-10%
CCc1ccc(NC(=O)CN(c2ccc(OC)cc2)S(=O)(=O)c2c(C)[nH]c(=O)[nH]c2=O)cc1	.	.	-6%[76.3 µM]	3.2µM*	.	.
CC(C)(C)/C(O)=C/c1nc2cc(Cl)ccc2oc1=O	-5	5%	3.2µM*	-9%	.	3%
CC(OCc1ccccc1)C(NC(=O)OC(C)(C)C)C(=O)NC1COC2CC(n3ccc(=O)[nH]c3=O)OC12 (stereo not given)	.	2%	.	-4%	.	4%
CSCC[C@H](N)C(=O)N[C@@H](CO)C(=O)N[C@@H](CCCN=C(N)N)C(=O)N1CCC[C@H]1C(=O)N[C@@H](C)C(=O)N[C@@H](CS)C(=O)N1CCC[C@H]1C(=O)N[C@@H](CC(N)=O)C(=O)N[C@@H](CC(=O)O)C(=O)N[C@@H](CCCCN)C(=O)N[C@@H](Cc1ccc(O)cc1)C(=O)N[C@@H](CCC(=O)O)C(=O)O	.	0%	.	1%	.	-7%
Cc1ccc(-c2nc(Nc3ccc(N4CCOCC4)cc3)c3ccccc3n2)cc1	-13	9%	-9%	14µM*	.	-1%
